Assay results reported in ChEMBL document CHEMBL4513216, “Probing the Open Global Health Chemical Diversity Library for Multistage-Active Starting Points for Next-Generation Antimalarials” (ACS Infect Dis, 2020).
Out of some 69,000 compounds screened, about 8,600 (12%) showed an effect of 50% or more. What follows is part of a selection rich in strong results, with near analogues and random picks from the rest.

Each compound was assayed on Plasmodium berghei (assay: Screen against P. berghei liver stage (PbLuc), transformed with Luciferase, at 10uM). Details: tested at 10 uM.
Type: functional, HepG2
Work on `CCCc1ccc2oc(C(=O)N3CCC(O)CC3)c(C)c2c1` yielded an INHIBITION of 2.7%.
`CSc1ccc(Cl)c(C(=O)N2CCCC(CNS(C)(=O)=O)C2)c1` (stereo unspecified) gave an INHIBITION of 41.4%.
Work on `COc1ccccc1OCC(=O)NS(=O)(=O)c1cccnc1` yielded an INHIBITION of 29.8%.
Work on `CCC(C)n1c(SCC(=O)N2CCOCC2)nc2cc(C)[nH]c2c1=O` (stereo unspecified) yielded an INHIBITION of 57.3%.
With `CCn1c(SCC(=O)N2CCOCC2)nc2cc(C)[nH]c2c1=O` the INHIBITION was 2.69%.
`Cc1cc2nc(SCC(=O)N3CCOCC3)n(C(C)C)c(=O)c2[nH]1` was tested, and the INHIBITION was 47.4%.
`Cc1nn(C)cc1CN1CCCCCC1c1ccc(Cl)cc1` (stereo unspecified) gave an INHIBITION of 13.6%.
`Clc1ccc(CN2CCc3c(ncn3C3CC3)C2)c2ncccc12` showed an INHIBITION of 66.3%.
`CC(C)NC(=O)c1cc(-c2ccc(S(C)(=O)=O)cc2)c2cnn(C)c2n1` gave an INHIBITION of 94.6%.
In the case of `Fc1ccc(OC2CCN(CCn3cncn3)CC2)cc1`, the INHIBITION is reported as -5.69%.
`CCOc1ccc(NC(=O)N(CCC#N)Cc2ccccn2)cc1F` was tested, and the INHIBITION was -1.95%.
For `O=C(NCC1CC1)C1CCC2(CCN(C(=O)c3cccnc3)CC2)O1` (stereo unspecified), the INHIBITION was 6.27%.
`O=C(c1ccccc1F)N1CCCn2c(CN3CCCCC3)nnc2C1` gave an INHIBITION of 18.3%.
In the case of `Cc1nccn1CCC1CCN(c2ncccn2)CC1`, the INHIBITION is reported as 48.5%.
In the case of `CC(C)n1nc2c(cc1=O)CN(CC(=O)N(C)c1nccs1)CC2`, the INHIBITION is reported as 17.1%.
With `NC(=O)c1cc(-c2cccc(C(=O)O)c2)cs1` the INHIBITION was 29.8%.
Work on `CC(C)N1CCn2c(COCC3CCOCC3)cnc2C1C` (stereo unspecified) yielded an INHIBITION of 39.4%.
Compound `CC(=O)N1CCc2nc(C3CCN(c4ncccn4)C3)ncc2C1` (stereo unspecified) has an INHIBITION of -0.902%.
In the case of `CC(C)c1ncc(CN2CCC(c3n[nH]cc3C(=O)N(C)C)C2)cn1` (stereo unspecified), the INHIBITION is reported as 10.9%.
With `CN(C)Cc1cnc2n1CCN(C(=O)C1CC=CC1)CC2` the INHIBITION was 36.9%.
With `CC(C)c1nnc2n1CCN(C(C)c1nnc(-c3cccs3)o1)C2` (stereo unspecified) the INHIBITION was 21.1%.
Compound `Cc1noc([C@@]23CCO[C@@H]2CCN(C(=O)c2c(C)noc2C)C3)n1` has an INHIBITION of 28.2%.
Work on `COc1ncc(C2(O)CCN(Cc3cc(F)cc(F)c3)CC2)c(OC)n1` yielded an INHIBITION of 39.7%.
For `CC(C)OCc1nn(CC2CC2)c2c1CN(Cc1ccco1)CC2`, the INHIBITION was -107%.
With `CS(=O)(=O)NC1CCCN(C(=O)Nc2cccnc2N2CCCC2)C1` (stereo unspecified) the INHIBITION was 21.1%.
With `O[C@H]1Cc2ccccc2[C@H]1n1ccnc1-c1cc2n(n1)CCNC2` the INHIBITION was 67.6%.
With `O=c1n(CCNc2cccc3ccccc23)nc2ccccn12` the INHIBITION was 65.2%.
`CC(C)[C@H](N)C(=O)N1CCSc2ccccc2C1` showed an INHIBITION of -20.5%.
Work on `Cc1cccc(NC2CCc3c2[nH]c(=O)n(C2CCCCC2)c3=O)c1C` (stereo unspecified) yielded an INHIBITION of 84%.
For `CCNc1nc2c(s1)C(=O)CN(C(=O)NCc1ccccc1)C2`, the INHIBITION was 66.4%.
In the case of `COc1ccc(OC)c(C(=O)N(C)Cc2nnc3ccccn23)c1`, the INHIBITION is reported as -35.7%.
For `CC1N(C)C(=O)COC12CCN(Cc1nccs1)CC2` (stereo unspecified), the INHIBITION was 69.7%.
Work on `CN(C)c1cccc(C2CCN(C3COCC3O)CC2)n1` (stereo unspecified) yielded an INHIBITION of 26.7%.
`Cc1ccc(Cl)cc1N1CCN(CC(=O)NC(C)c2ccco2)CC1` (stereo unspecified) gave an INHIBITION of 26.8%.
`Cn1cc(CN2CCc3onc(COCC4CC4)c3C2)cn1` showed an INHIBITION of 5.96%.
Compound `CN1CCN(c2cccc(Cl)c2CNCCS(C)(=O)=O)CC1` has an INHIBITION of 19.9%.
Compound `CCOCc1nc2c(c(NC(CC)c3ccncc3)n1)CCNCC2` (stereo unspecified) has an INHIBITION of 37.7%.
For `O=C(c1ccc2c(c1)OCCCO2)N1CCCC(n2cccn2)C1` (stereo unspecified), the INHIBITION was 7.12%.
`CC(Cn1cc(Br)cn1)C(=O)Nc1ccncc1` (stereo unspecified) showed an INHIBITION of -24.7%.
`O=C(N1CCOCC1)N1CCN(c2ccc(Cl)nn2)C(=O)C1` gave an INHIBITION of 24.2%.
With `CC(C)c1nccn1CC(=O)Nc1ccnn1C(C)C(C)C` (stereo unspecified) the INHIBITION was -5.51%.
In the case of `CCNc1ncc(C)c(-c2cnn(C)c2)n1`, the INHIBITION is reported as 27.6%.
`Cc1ccc(C(=O)NCCNc2ncccc2C#N)c(=O)[nH]1` showed an INHIBITION of -58.7%.
`CCc1ccc(C2c3nc[nH]c3CCN2Cc2nccn2CC)nc1` (stereo unspecified) was tested, and the INHIBITION was 29.3%.
In the case of `CN1CCN(c2ccc(F)cc2NC(=O)NCC[S+](C)[O-])CC1` (stereo unspecified), the INHIBITION is reported as -33%.
`CCc1ncc(C(=O)N2CCCOC(Cn3cccn3)C2)cn1` (stereo unspecified) was tested, and the INHIBITION was 40.2%.
Compound `O=C(O)c1ncccc1OCC(F)(F)F` has an INHIBITION of 59.1%.
With `CCCN(CC(=O)OC)S(=O)(=O)c1cnc2c(c1)c(C)nn2C` the INHIBITION was 57.6%.
For `O=C(NCC1(N2CCOCC2)CCSC1)Nc1ccccn1` (stereo unspecified), the INHIBITION was 18.6%.
Work on `COc1ccnc(N2CCN(C(C)c3nc(C)no3)CC2)n1` (stereo unspecified) yielded an INHIBITION of 22.6%.
For `c1cc(-c2cn3nccc3nc2C2CCCCC2)nc(N2CCCC2)n1`, the INHIBITION was 82.7%.
Work on `CC(=O)c1cnc(NCCN2CCCC(c3ccccc3)C2)nc1C` (stereo unspecified) yielded an INHIBITION of 23.3%.
For `Cc1noc(C)c1C(=O)N(C)C(C)c1ccncc1` (stereo unspecified), the INHIBITION was 17.5%.
With `COc1ccc(C2CCCN2Cc2nc3c(cnn3C)c(=O)[nH]2)cc1` (stereo unspecified) the INHIBITION was -5.25%.
In the case of `O=C(O)c1nnn(-c2ccc(Cl)c(C(F)(F)F)c2)c1-c1ccncc1`, the INHIBITION is reported as -5.59%.
`O=C(c1ccc(C2CCCO2)s1)N1CCN(c2ccccc2F)CC1` (stereo unspecified) gave an INHIBITION of 80.1%.
`CSCC(C)(O)CNS(=O)(=O)c1cccc(Cl)c1` (stereo unspecified) gave an INHIBITION of -33.5%.
Work on `CNC(=O)CCN1CCC(c2nnc(Cn3cccn3)n2C2CC2)CC1` yielded an INHIBITION of -0.71%.
`CCc1noc(CN2CCCN(Cc3cccs3)CC2)n1` gave an INHIBITION of -47.6%.
`Cc1ccc(C(=O)N2C[C@H]3CC[C@@H](C2)N(CC2CCC2)C3)s1` was tested, and the INHIBITION was -26.4%.
Compound `Cc1cnn(CCNCC(O)COc2c(Cl)cccc2Cl)c1` (stereo unspecified) has an INHIBITION of -32%.
Work on `CC(C)S(=O)(=O)N1CCC(Cc2cccc(C(=O)O)c2)C1` (stereo unspecified) yielded an INHIBITION of 1.37%.
`O=C(COc1coc(CN2CCCC2)cc1=O)Nc1cc(Cl)ccc1Cl` showed an INHIBITION of -12.5%.
Work on `Cn1cnc2c1CCN(CC(O)c1ccc3c(c1)OCCO3)C2` (stereo unspecified) yielded an INHIBITION of 42.6%.
Work on `CNC(=O)c1cc(C)ccc1NCc1cn2cc(C)ccc2n1` yielded an INHIBITION of 29.6%.
With `CCN1CC(NC(=O)Nc2nc(C)n(C(C)C)n2)CC1=O` (stereo unspecified) the INHIBITION was 64.4%.
With `CCn1cnnc1C1CCN(C(=O)c2cc(OC)ccc2OC)CC1` the INHIBITION was 23.7%.
Compound `C=C(C)COc1cccc(CNCCc2nc(N)cc(O)n2)c1` has an INHIBITION of 52.6%.
In the case of `COc1ncc(NC(=O)c2ccco2)c(OC)n1`, the INHIBITION is reported as 36.6%.
Work on `CCc1ncc(CN2CCN(c3cc(NC4CC4)nc(N)n3)CC2)cn1` yielded an INHIBITION of -55%.
Work on `CCCS(=O)(=O)N1CCC2(CN(c3ccsc3)C(=O)CN2C)C1` (stereo unspecified) yielded an INHIBITION of -24.2%.
